In the supplement of paper PMC10681739:

How the values were obtained:
ETS1 [1] = biological target: T1, ETS1 (UniProt P14921); assay: ETS1 binding intensity (PBM fluorescence), ETS1 alone (arbitrary fluorescence units); higher = stronger binding; settings: ETS1 concentration 1 nM; RUNX1 concentration 0 nM
T1 sequence: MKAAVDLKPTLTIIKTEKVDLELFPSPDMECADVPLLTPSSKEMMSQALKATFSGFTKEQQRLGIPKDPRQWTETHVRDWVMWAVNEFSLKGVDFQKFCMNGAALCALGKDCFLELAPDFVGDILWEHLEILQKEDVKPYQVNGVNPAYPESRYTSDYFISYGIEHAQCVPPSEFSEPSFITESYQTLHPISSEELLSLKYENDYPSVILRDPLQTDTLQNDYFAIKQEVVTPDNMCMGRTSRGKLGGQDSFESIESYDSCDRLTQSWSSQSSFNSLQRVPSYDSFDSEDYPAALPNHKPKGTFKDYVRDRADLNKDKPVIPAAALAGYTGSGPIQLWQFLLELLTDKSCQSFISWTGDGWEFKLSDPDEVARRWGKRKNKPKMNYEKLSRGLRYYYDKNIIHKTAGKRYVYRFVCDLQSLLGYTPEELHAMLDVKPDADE

RUNX1 [2] = biological target: RUNX1 (UniProt Q01196); assay: RUNX1 binding intensity (PBM fluorescence), RUNX1 alone (arbitrary fluorescence units); higher = stronger binding; settings: RUNX1 concentration 2 nM; ETS1 concentration 0 nM
Chain of RUNX1 (Q01196 whole entry): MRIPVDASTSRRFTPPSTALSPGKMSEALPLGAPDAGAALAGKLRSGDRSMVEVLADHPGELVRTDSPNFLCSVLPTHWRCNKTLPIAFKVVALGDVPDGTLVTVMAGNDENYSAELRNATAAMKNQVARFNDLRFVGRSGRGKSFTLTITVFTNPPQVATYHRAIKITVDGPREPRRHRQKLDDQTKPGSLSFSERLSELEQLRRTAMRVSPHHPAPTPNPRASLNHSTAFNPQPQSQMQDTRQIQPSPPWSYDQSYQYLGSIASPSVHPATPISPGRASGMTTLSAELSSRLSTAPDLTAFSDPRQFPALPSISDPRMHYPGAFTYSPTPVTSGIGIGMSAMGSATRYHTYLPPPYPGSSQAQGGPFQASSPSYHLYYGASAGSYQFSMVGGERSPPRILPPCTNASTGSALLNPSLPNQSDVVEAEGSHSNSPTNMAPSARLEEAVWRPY
Procedure: (§1)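 Cooperative gcPBM on 36-bp genomic probes with neighbouring ETS1 and RUNX1 sites. Recombinant human RUNX1 (2 nM) was incubated alone or with ETS1 (25 nM) and detected with anti-RUNX1 antibody plus Alexa488 secondary. Values are medians over 4 replicate spots; the RUNX1+ETS1 data were normalised to the RUNX1-only data. The probes sit in constant array flanks that are not printed.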

ETS1 [3] = biological target: T1, ETS1; assay: ETS1 binding intensity (PBM fluorescence) in presence of RUNX1, normalised to ETS1-only experiment (arbitrary fluorescence units); higher = stronger binding; settings: ETS1 concentration 1 nM; RUNX1 concentration 25 nM
RUNX1 [4] = biological target: RUNX1 (UniProt Q01196); assay: RUNX1 binding intensity (PBM fluorescence) in presence of ETS1, normalised to RUNX1-only experiment (arbitrary fluorescence units); higher = stronger binding; settings: RUNX1 concentration 2 nM; ETS1 concentration 25 nM
Procedure: as §1
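Throughout, for RUNX1 binding intensity (PBM fluorescence) in presence of ETS1, normalised to RUNX1-only experiment: Full-length recombinant human ETS1 or RUNX1 bound to double-stranded 36-bp genomic probes on microarrays, detected by protein-specific primary antibody and Alexa488 secondary, spot fluorescence as median of four replicate spots.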
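Throughout, for RUNX1 binding intensity (PBM fluorescence), RUNX1 alone: Full-length recombinant human RUNX1 bound to double-stranded 36-bp genomic probes on a high-density microarray, scored as Alexa488 fluorescence per spot via anti-RUNX1 antibody, median of four replicate spots.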

| Sequence | ETS1 binding intensity (ETS1 [1]) | RUNX1 binding intensity (RUNX1 [2]) | ETS1 binding intensity (ETS1 [3]) | RUNX1 binding intensity (RUNX1 [4]) |
| --- | --- | --- | --- | --- |
| CACTGATTAAGAGGAAGTGTGTGTGGTTATTACCGT | 1980 | 804 | 8330 | 1170 |
| ACTGCACGGCTGGGAGGATGTGGTCACACACGCCAC | 1380 | 869 | 11400 | 1350 |
| TGGGGTGGTGACATGGGATGTGGTTTTGGGGTTGCA | 510 | 974 | 3860 | 1070 |
| GGGCGCGACTTCCGGGGCGGCGGTTGCATCAGATTC | 1580 | 774 | 1780 | 2100 |
